According to PubChem BioAssay (EPA / NIEHS):
Results filed as inconclusive are left out. Active and inactive are the calls of the source. Rule for the calls, unless noted: active = hit-call score of the fitted dose curve at least 0.9, where 1 is the maximum; inactive = score below 0.9.

What was measured:
[1] = read-out: Interleukin-8 (IL8), CXCL8 (gene 3576); test: BSK_3C_IL8: BioMAP Diversity Plus: 3C Assay for Interleukin-8 (IL8) Biomarker Activity (AID 2283020); conditions: primary human endothelial cells (HUVEC); actives raise or lower the signal
In short: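 Primary human umbilical vein endothelial cells (3C system) were exposed to test chemical for 24 h, then IL-8 was quantified by ELISA. Responses were fitted bidirectionally against DMSO vehicle as baseline.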

[2] = read-out: Monokine induced gamma interferon (MIG), CXCL9 (gene 4283); test: BSK_3C_MIG: BioMAP Diversity Plus: 3C Assay for Monokine induced gamma interferon (MIG) Biomarker Activity (AID 2283021); conditions: primary human endothelial cells (HUVEC); actives raise or lower the signal
In short: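 Primary human umbilical vein endothelial cells in the 3C system were exposed to chemical for 24 h, after which MIG was quantified by ELISA. Activity was fitted bidirectionally against DMSO as negative control and baseline.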

[3] = biological target: human Vitamin D Receptor (VDR), VDR (gene 7421) (UniProt P11473); test: ATG_VDR_TRANS: Attagene TRANS-FACTORIAL HepG2 Assay for human Vitamin D Receptor (VDR) (AID 2283022; active = hit-call score of the fitted dose curve at least 0.9, where 1 is the maximum)
human Vitamin D Receptor (VDR), VDR (gene 7421), sequence (P11473 whole entry, looked up, the tested form may be a part): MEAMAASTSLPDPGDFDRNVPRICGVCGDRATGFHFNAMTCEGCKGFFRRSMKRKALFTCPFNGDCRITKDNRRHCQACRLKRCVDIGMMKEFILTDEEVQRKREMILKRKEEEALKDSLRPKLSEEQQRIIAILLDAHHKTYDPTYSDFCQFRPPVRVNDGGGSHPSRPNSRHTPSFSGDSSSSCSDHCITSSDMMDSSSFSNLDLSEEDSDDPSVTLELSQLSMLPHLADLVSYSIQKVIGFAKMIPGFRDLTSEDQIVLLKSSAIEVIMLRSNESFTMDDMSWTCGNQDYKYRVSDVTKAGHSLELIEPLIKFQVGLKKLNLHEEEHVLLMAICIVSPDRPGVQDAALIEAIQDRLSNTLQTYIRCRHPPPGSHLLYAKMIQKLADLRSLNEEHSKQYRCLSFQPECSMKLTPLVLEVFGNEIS
In short: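 HepG2 cells were transiently transfected with GAL4-UAS reporter units and a chimeric VDR-Gal4 construct, then dosed for 24 hours. Reporter mRNA was quantified by RT-PCR, fluorescent labeling, HpaI digestion and capillary electrophoresis; gain of signal analysed vs DMSO.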

[4] = BSK_3C_SRB: Viability Assessment in the BioMAP Diversity Plus: 3C Assay (AID 2283023); conditions: primary human endothelial cells (HUVEC);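 note: fitted both ways against DMSO so a hit may be signal rise or drop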
In short: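 Human umbilical vein endothelial cells in the 3C system, treated 24 h. Total protein measured by 0.1% sulforhodamine B staining after 10% TCA fixation, read at 560 nm; bidirectional fit versus DMSO.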

[5] = read-out: Matrix Metallopeptidase 1 (MMP1), MMP1 (gene 4312); test: BSK_BE3C_MMP1: BioMAP Diversity Plus: BE3C Assay for Matrix Metallopeptidase 1 (MMP1) Biomarker Activity (AID 2283024); conditions: primary human bronchial epithelial cells; actives raise or lower the signal
In short: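 Primary human bronchial epithelial cells were dosed with test chemicals, and MMP1 levels were measured by ELISA 24 h later. Data were fitted bidirectionally against DMSO as the negative control and activity baseline.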

[6] = BSK_3C_Vis: BioMAP Diversity Plus: 3C Assay for Morphology Visualization (AID 2283025); conditions: primary human endothelial cells (HUVEC);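 note: fitted both ways so gain or loss versus DMSO counts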
In short: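 Human umbilical vein endothelial cells in the 3C system were imaged by light microscopy 24 h after chemical dosing to record cell morphology. Activity was fitted bidirectionally against DMSO as negative control and baseline; the endpoint serves as a background control.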

[7] = read-out: Pselectin, SELP (gene 6403); test: BSK_4H_Pselectin: BioMAP Diversity Plus: 4H Assay for Pselectin Biomarker Activity (AID 2283026); conditions: primary human endothelial cells (HUVEC); actives raise or lower the signal
In short: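 Primary human umbilical vein endothelial cells were exposed to test chemical for 24 h, then cell-surface P-selectin was quantified by ELISA. Activity was fitted bidirectionally against DMSO as negative control and baseline.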

[8] = BSK_4H_SRB: Viability Assessment in the BioMAP Diversity Plus: 4H Assay (AID 2283027); conditions: primary human endothelial cells (HUVEC);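 note: cells exposed to compound for 24 h before staining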
In short: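 Human umbilical vein endothelial cells were dosed with chemical and, after 24 h, fixed with 10% TCA, stained with 0.1% sulforhodamine B, and read at 560 nm to give total protein as a cytotoxicity measure. Bidirectional fitting relative to DMSO control.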

[9] = BSK_BE3C_SRB: Viability Assessment in the BioMAP Diversity Plus: BE3C Assay (AID 2283028); conditions: primary human bronchial epithelial cells
In short: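 Human bronchial epithelial primary cells in confluent culture, 24 h after chemical dosing; total protein by 0.1% SRB staining after 10% TCA fixation, read at 560 nm. Bidirectional fitting versus DMSO baseline.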

[10] = read-out: Thrombomodulin, THBD (gene 7056); test: BSK_3C_Thrombomodulin: BioMAP Diversity Plus: 3C Assay for Thrombomodulin Biomarker Activity (AID 2283029); conditions: primary human endothelial cells (HUVEC); actives raise or lower the signal
In short: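 Primary human umbilical vein endothelial cells (3C system) were exposed to chemical for 24 h, then thrombomodulin levels were measured by ELISA. Activity was fitted bidirectionally against the DMSO negative control as baseline.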

[11] = read-out: Urokinase-type plasminogen activator receptor (uPAR), PLAUR (gene 5329); test: BSK_4H_uPAR: BioMAP Diversity Plus: 4H Assay for Urokinase-type plasminogen activator receptor (uPAR) Biomarker Activity (AID 2283030); conditions: primary human endothelial cells (HUVEC); actives raise or lower the signal
In short: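 Human umbilical vein endothelial cells in the 4H system, 24 h after chemical dosing. Cell-surface uPAR measured by ELISA, fitted in both directions versus DMSO; cytotoxicity checked by SRB total protein in parallel cultures.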

[12] = read-out: Vascular endothelial growth factor receptor 2 (Homo sapiens) (UniProt P35968); test: BSK_4H_VEGFRII: BioMAP Diversity Plus: 4H Assay for Vascular endothelial growth factor receptor 2 (VEGFR2) Biomarker Activity (AID 2283031); conditions: primary human endothelial cells (HUVEC); actives raise or lower the signal
In short: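 Primary human umbilical vein endothelial cells (4H system), 24 h exposure; cell-surface VEGFR2 measured by ELISA. Bidirectional fitting versus DMSO; cytotoxicity checked in parallel by SRB total-protein staining.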

[13] = read-out: Human Leukocyte Antigen - DR isotype (HLADR), HLA-DRA (gene 3122); test: BSK_BE3C_HLADR: BioMAP Diversity Plus: BE3C Assay for Human Leukocyte Antigen - DR isotype (HLADR) Biomarker Activity (AID 2283032); conditions: primary human bronchial epithelial cells; actives raise or lower the signal
In short: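 Human primary bronchial epithelial cells in the BE3C system were exposed to chemicals for 24 h, after which HLA-DR levels were quantified by ELISA. Activity was fitted bidirectionally, gain or loss of signal, against DMSO as negative control and baseline.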

[14] = read-out: Monokine induced gamma interferon (MIG), CXCL9 (gene 4283); test: BSK_BE3C_MIG: BioMAP Diversity Plus: BE3C Assay for Monokine induced gamma interferon (MIG) Biomarker Activity (AID 2283035); conditions: primary human bronchial epithelial cells; actives raise or lower the signal;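 note: MIG protein measured by ELISA in BE3C cultures after 24 h of dosing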
In short: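 ELISA read-out of MIG in human lung bronchial epithelial primary cultures, 24 h post-dosing. Bidirectional curve fit vs DMSO baseline.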

[15] = read-out: Transforming growth factor beta 1 (TGFb1), TGFB1 (gene 7040); test: BSK_BE3C_TGFb1: BioMAP Diversity Plus: BE3C Assay for Transforming growth factor beta 1 (TGFb1) Biomarker Activity (AID 2283036); conditions: primary human bronchial epithelial cells; actives raise or lower the signal
In short: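 Human primary bronchial epithelial cells (BE3C system) were dosed with chemical and TGF-b1 levels measured by ELISA at 24 h. Activity was fitted bidirectionally relative to DMSO negative control as baseline.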

[16] = read-out: Plasminogen activator inhibitor-1 (PAI1), SERPINE1 (gene 5054); test: BSK_BE3C_PAI1: BioMAP Diversity Plus: BE3C Assay for Plasminogen activator inhibitor-1 (PAI1) Biomarker Activity (AID 2283037); conditions: primary human bronchial epithelial cells; actives raise or lower the signal
In short: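 Human primary bronchial epithelial cells were exposed to chemical for 24 h, then PAI-1 was quantified by ELISA. Activity was fitted bidirectionally relative to the DMSO negative control baseline.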

[17] = read-out: urokinase plasminogen activator (uPA), PLAU (gene 5328); test: BSK_BE3C_uPA: BioMAP Diversity Plus: BE3C Assay for urokinase plasminogen activator (uPA) Biomarker Activity (AID 2283038); conditions: primary human bronchial epithelial cells; actives raise or lower the signal;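 note: uPA protein level quantified by ELISA in cell cultures; uPA read one day after compound addition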
In short: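 Primary human bronchial epithelial cells, uPA measured by ELISA 24 h after dosing. Bidirectional change relative to DMSO; cytotoxicity checked in parallel cultures by sulforhodamine B total-protein staining.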

[18] = read-out: Urokinase-type plasminogen activator receptor (uPAR), PLAUR (gene 5329); test: BSK_BE3C_uPAR: BioMAP Diversity Plus: BE3C Assay for Urokinase-type plasminogen activator receptor (uPAR) Biomarker Activity (AID 2283039); conditions: primary human bronchial epithelial cells; actives raise or lower the signal;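 note: cells exposed to compound for one day before measurement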
In short: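 Primary human bronchial epithelial cells were dosed with chemical and harvested 24 h later; uPAR was quantified by ELISA. Activity was fitted bidirectionally against DMSO as negative control and baseline.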

[19] = read-out: Vascular cell adhesion molecule 1 (VCAM1), VCAM1 (gene 7412); test: BSK_4H_VCAM1: BioMAP Diversity Plus: 4H Assay for Vascular cell adhesion molecule 1 (VCAM1) Biomarker Activity (AID 2283033); conditions: primary human endothelial cells (HUVEC); actives raise or lower the signal;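 note: cell-surface VCAM-1 protein measured by ELISA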
In short: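 Primary human umbilical vein endothelial cells were exposed to chemicals for 24 h, after which VCAM-1 was quantified by ELISA. Responses were fitted bidirectionally against DMSO as negative control and activity baseline.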

[20] = read-out: Interferon-gamma inducible Protein 10 (IP10), CXCL10 (gene 3627); test: BSK_BE3C_IP10: BioMAP Diversity Plus: BE3C Assay for Interferon-gamma inducible Protein 10 (IP10) Biomarker Activity (AID 2283034); conditions: primary human bronchial epithelial cells; actives raise or lower the signal
In short: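 Human primary bronchial epithelial cells were exposed to chemicals for 24 hours, after which IP-10 levels were measured by ELISA. Data were fitted bidirectionally against DMSO, which served as the negative control and activity baseline.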

Measured: AC50

Nc1ccn([C@@H]2O[C@H](CO)[C@@H](O)[C@@H]2O)c(=O)n1
active: [4] 7440 nM | [6] 39000 nM | [11] 4930 nM
not listed: [19] | [20]
inactive: all other assays above

O=C(NO)C1(NS(=O)(=O)c2ccc(Oc3ccc(F)cc3)cc2)CCOCC1
not listed: [6] | [20]
inactive: all other assays above

CC(C)c1nnc2ccc(-c3ocnc3-c3cc(F)ccc3F)cn12
active: [1] 148 nM | [4] 610 nM | [5] 1050 nM | [10] 451 nM
not listed: [6] | [18]
inactive: all other assays above
